Experiment [1] concerns the target DNA dC->dU-editing enzyme APOBEC-3G (Homo sapiens) (UniProt Q9HC16). Put plainly: qHTS for inhibitors of Vif-A3G interactions: Validation (AID 588379). Note: potency is the fitted concentration of half-maximal effect. In a few lines:
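HeLa cells stably expressing Vif and A3G-eYFP, 700 cells/well, incubated overnight at 37 deg C, then exposed to compound overnight at 37 deg C. Inhibition of Vif-mediated degradation read as increased yellow fluorescence (Ex 488/Em 500-530) by laser-scanning cytometry.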
A general note: In qHTS, concentration-response curves come from the screen itself.

The target in experiment [2] is Estrogen receptor (Homo sapiens) (UniProt P03372). Description: qHTS assay for small molecule antagonists of estrogen receptor alpha signaling (AID 588513; active = well fitted curve in the direction sought with a large enough effect in the signal ratio, with a control signal flat, not every such curve was filed as active; the % refers to the signal ratio). In a few lines: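 Antagonist mode: inhibition of 0.5 nM 17-beta-estradiol-driven beta-lactamase reporter in HEK 293 ER-alpha-UAS-bla cells, 18 h at 37C, CCF4 readout after 2 h at RT. Normalised to estradiol and DMSO; titration fitted to Hill.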

Experiment [3] in a line: qHTS assay for small molecule antagonists of peroxisome proliferator-activated receptor delta signaling (AID 588535; active = well fitted inhibition curve with a large enough effect in the signal ratio, with a control signal flat, not every such curve was filed as active; the % refers to the signal ratio;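 for max response: cells co-treated with a PPAR-delta agonist as stimulator during compound exposure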). The conditions noted are these: HEK293T PPARd-UAS-bla, beta-lactamase FRET ratio, 18 h; 460 nm channel. The method, boiled down: (§1)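 GeneBLAzer PPAR-delta-UAS-bla HEK293T cells in medium with 2% charcoal/dextran FBS were preincubated 5 hrs at 37 C, then given compounds, incubated 18 hrs at 37 C, and read by CCF4 beta-lactamase fluorescence; IC50 from Hill fits.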

In experiment [4] the target is Peroxisome proliferator-activated receptor delta (Homo sapiens) (UniProt Q03181). The description is as above. The method, boiled down: as §1

Results filed as inconclusive are left out. Where a call stands in place of a potency, no number is given. The source made the active and inactive calls. Unless noted, calls come from the whole dose curve; as a rule, active = well fitted inhibition curve with a large enough effect; inconclusive = small, poorly fitted or top-dose-only effect; inactive = flat fitted curve, though single readings scatter.

Chain of DNA dC->dU-editing enzyme APOBEC-3G (Homo sapiens) (Q9HC16 whole entry, looked up): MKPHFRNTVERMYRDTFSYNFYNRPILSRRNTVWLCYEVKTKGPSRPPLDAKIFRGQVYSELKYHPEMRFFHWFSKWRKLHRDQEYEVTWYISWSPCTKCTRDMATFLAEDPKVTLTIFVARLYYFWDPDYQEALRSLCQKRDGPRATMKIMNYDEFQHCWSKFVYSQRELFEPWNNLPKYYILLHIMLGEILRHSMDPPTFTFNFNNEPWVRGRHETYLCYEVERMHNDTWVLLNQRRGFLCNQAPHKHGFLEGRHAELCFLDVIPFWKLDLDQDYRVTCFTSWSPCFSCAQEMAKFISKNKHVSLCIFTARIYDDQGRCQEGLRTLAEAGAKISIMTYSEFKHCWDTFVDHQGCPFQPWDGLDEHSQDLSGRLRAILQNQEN
Chain of Peroxisome proliferator-activated receptor delta (Homo sapiens) (Q03181 whole entry, looked up): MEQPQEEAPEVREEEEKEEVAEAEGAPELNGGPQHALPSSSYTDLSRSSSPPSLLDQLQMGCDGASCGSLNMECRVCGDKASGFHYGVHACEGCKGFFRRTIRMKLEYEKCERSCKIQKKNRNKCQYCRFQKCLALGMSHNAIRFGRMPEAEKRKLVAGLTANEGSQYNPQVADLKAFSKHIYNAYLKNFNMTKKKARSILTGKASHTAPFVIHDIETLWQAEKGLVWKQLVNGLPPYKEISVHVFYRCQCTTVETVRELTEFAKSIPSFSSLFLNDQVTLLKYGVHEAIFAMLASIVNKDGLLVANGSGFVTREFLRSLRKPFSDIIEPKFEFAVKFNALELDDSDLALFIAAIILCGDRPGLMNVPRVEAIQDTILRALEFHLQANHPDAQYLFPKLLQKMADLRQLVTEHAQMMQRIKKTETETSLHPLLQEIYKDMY
Chain of Estrogen receptor (Homo sapiens) (P03372 whole entry, looked up): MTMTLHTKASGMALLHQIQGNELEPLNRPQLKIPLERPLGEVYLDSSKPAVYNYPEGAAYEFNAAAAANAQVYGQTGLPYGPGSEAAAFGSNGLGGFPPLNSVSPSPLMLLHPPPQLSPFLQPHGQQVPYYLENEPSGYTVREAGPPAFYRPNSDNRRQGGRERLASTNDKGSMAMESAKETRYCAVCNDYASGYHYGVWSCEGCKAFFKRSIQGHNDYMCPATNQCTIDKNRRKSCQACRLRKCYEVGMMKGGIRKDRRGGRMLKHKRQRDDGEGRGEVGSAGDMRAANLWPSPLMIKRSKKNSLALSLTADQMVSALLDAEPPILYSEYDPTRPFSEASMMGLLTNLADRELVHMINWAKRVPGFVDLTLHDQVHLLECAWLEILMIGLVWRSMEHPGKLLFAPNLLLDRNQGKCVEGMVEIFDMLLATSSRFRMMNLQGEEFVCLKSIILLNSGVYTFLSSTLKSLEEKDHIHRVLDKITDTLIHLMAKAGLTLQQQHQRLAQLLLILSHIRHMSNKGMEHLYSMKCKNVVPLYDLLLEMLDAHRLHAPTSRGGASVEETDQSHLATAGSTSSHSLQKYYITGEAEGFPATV

With `CC[C@H](NC(=O)c1c(C)c(-c2ccccc2)nc2ccccc12)c1ccccc1`, the Potency entry in experiment [1] is “inactive”.
The same measure, in the same setting: for `O=C1Nc2ccc(I)cc2/C1=C/c1cc(Br)c(O)c(Br)c1` the value was 4.22 µM (active); for `O=C(O)C1=CCCNC1`, “inactive”.
On to `N=C(N)SCCc1cnc[nH]1`, for which, in experiment [1], the Potency entry is “inactive”.
Consider `N[C@H](C(=O)O)c1cc(O)cc(O)c1`, for which the Potency entry in experiment [1] was “inactive”.
Consider `CCCCCCN(CCCCCC)C(=O)Cc1c(-c2ccc(F)cc2)[nH]c2ccccc12`, for which, in experiment [1], the Potency entry was “inactive”.
For `COCc1nc2c([nH]1)c(=O)n(C)c(=O)n2CC(C)C`, in experiment [1], the Potency entry was “inactive”.
For the compound `N[C@H](C(=O)O)[C@H](O)C(=O)O`, the Potency result in experiment [1] was “inactive”.
On to `O=C(O)C1=CCCN(CCON=C(c2ccccc2)c2ccccc2)C1`, for which, in experiment [1], the Potency entry is “inactive”.
For `O=C(O)c1cccnc1C(=O)O`, in experiment [1], the Potency entry is “inactive”.
With `COc1cc(CNC(=O)CCCCCCC(C)C)ccc1O`, in experiment [1], the Potency result was “inactive”.
Regarding `CC(C)NC[C@H](O)COc1cccc2ccccc12`, the Potency entry in experiment [1] was “inactive”.
As to `CSC(=N)N`, in experiment [1], the Potency entry was “inactive”.
`COC(=O)[C@H](NC(=O)c1cc(-c2ccccc2)nc2ccccc12)c1ccccc1`: in experiment [1], the Potency entry was “inactive”.
The same measure, in the same setting: for `CCCn1c(=O)c2[nH]c(C3CCCC3)nc2n(CCC)c1=O` the value was “inactive”.
For the compound `NC(=O)c1ccccc1`, in experiment [2], the result was inactive.
With `CC1=C(/C=C/C(C)=C/C=C/C(C)=C\C(=O)O)C(C)(C)CCC1`, in experiment [3], the max response is 61.4%. In experiment [4], the outcome was inactive.
Consider `CC(=O)C(C)=O`, for which the max response in experiment [3] is 5.57%. In addition, the compound was called inactive in experiment [4].

(Values after PubChem BioAssay (NCATS).)
